Values joined by “and” are separate entries in the source; they are usually repeats but may differ in a detail not shown here. Equal entries are not always repeated. Some structures have more than one record in an assay (separate samples or runs), and their calls can disagree. Active and inactive are the calls of the source. Rule for the calls: active = hit-call score of the fitted dose curve at least 0.9, where 1 is the maximum; inactive = score below 0.9.
Experiments:
[1] = APR_HepG2_MitoMembPot_72hr: Apredica 72-hour HepG2 Assay for Mitochondrial Membrane Potential (AID 2282917); conditions: imaging, actives raise or lower the signal
Summary of the method: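 HepG2 cells exposed 72 h to compounds at 0.39–200 uM (0.5% v/v DMSO, duplicates); MitoTracker Red CMXRos 250 nM loaded 30 min before 3.7% formaldehyde fixation, imaged by HCS fluorescence. Bidirectional fit versus DMSO.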

[2] = APR_HepG2_MitoticArrest_72hr: Apredica 72-hour HepG2 Assay for Mitotic Arrest (AID 2282918); conditions: high-content imaging, actives raise or lower the signal
Summary of the method: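 High-content imaging of fixed human HepG2 cells after 72 h compound exposure (0.39–200 uM, duplicates, 0.5% DMSO); mitotic arrest scored from phospho-histone H3 and nuclear Hoechst staining relative to DMSO.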

[3] = APR_HepG2_MicrotubuleCSK_72hr: Apredica 72-hour HepG2 Assay for Microtubule CSK Stabilty (AID 2282919); conditions: HepG2 microtubule cytoskeleton, high-content imaging, actives raise or lower the signal
Summary of the method: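 HepG2 human liver cells were dosed for 72 h at ten concentrations from 0.39 to 200 uM in duplicate (0.5% v/v DMSO final). Fixed, permeabilized cells were immunostained for alpha-tubulin (Cy5) with a Hoechst counterstain and imaged at 20x.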

[4] = APR_HepG2_P-H2AX_24hr: Apredica 24-hour HepG2 Assay for H2AX Phosphorylation (AID 2282920); conditions: high-content imaging, actives raise or lower the signal
Summary of the method: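 High-content imaging of phospho-histone H2A.x immunofluorescence, nuclei counterstained with Hoechst 33342, in fixed HepG2 cells. Compounds ran 0.39–200 uM in duplicate for 24 h, final DMSO 0.5%. Signal change fitted both directions against DMSO.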

[5] = APR_HepG2_StressKinase_72hr: Apredica 72-hour HepG2 Assay for Stress Kinase (AID 2282921); conditions: HepG2 stress kinase (phospho-c-Jun) imaging, actives raise or lower the signal
Summary of the method: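 Fluorescence intensity of Cy3-tagged anti-phospho-c-Jun antibody, quantified per cell from Hoechst-defined nuclei across six images per well, served as the read-out following 72 h exposure (0.39–200 uM, 0.5% v/v DMSO).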

[6] = APR_HepG2_StressKinase_24hr: Apredica 24-hour HepG2 Assay for Stress Kinase (AID 2282922); conditions: HepG2 stress kinase (phospho-c-Jun) imaging, actives raise or lower the signal
Summary of the method: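 HepG2 cells exposed 24 hr to compound at 0.39–200 uM (10 concentrations, duplicate), 0.5% v/v DMSO final. Fixed in 3.7% formaldehyde, permeabilized with Triton X-100, immunolabeled for phospho-c-Jun with Hoechst 33342; HCS fluorescence imaging, bidirectional fit versus DMSO.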

[7] = APR_HepG2_MitoMass_72hr: Apredica 72-hour HepG2 Assay for Mitochondrial Mass (AID 2282924); conditions: high-content imaging, actives raise or lower the signal;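 note: MitoTracker Red CMXRos stain intensity per cell imaged as mitochondrial mass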
Summary of the method: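 HepG2 cells were exposed for 72 hr to compounds at 0.39–200 uM (ten concentrations, duplicate, 0.5% v/v DMSO final). Live cells were stained with 250 nM MitoTracker Red CMXRos for 30 min, then fixed in 3.7% formaldehyde and imaged by HCS fluorescence.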

[8] = APR_HepG2_NuclearSize_72hr: Apredica 72-hour HepG2 Assay for Nuclear Size (AID 2282925); conditions: high-content imaging, actives raise or lower the signal
Summary of the method: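 HepG2 cells were exposed to compounds at ten concentrations from 0.39 to 200 uM (duplicate, 0.5% DMSO final) for 72 hr. After fixation in 3.7% formaldehyde, nuclei were stained with Hoechst 33342 (2 ug/mL) and imaged at 20x.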

[9] = ATG_CRE_CIS: Attagene CIS-FACTORIAL HepG2 Assay for human cAMP Responsive Element (CRE) binding protein 3 (AID 2282926); conditions: HepG2 CRE cis-reporter, Attagene multiplexed mRNA; actives raise or lower the signal
Summary of the method: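 Multiplexed transcription-unit reporters transfected into HepG2; 24 h dosing; RT-PCR/capillary electrophoresis fluorescence read-out; bidirectional fit vs DMSO.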

[10] = biological target: CCAAT/enhancer-binding protein beta (Homo sapiens) (UniProt P17676); experiment: ATG_C_EBP_CIS: Attagene CIS-FACTORIAL HepG2 Assay for human CCAAT/Enhancer Binding Protein (C/EBP) beta (AID 2282927); conditions: HepG2 Attagene cis-factorial transcription factor reporter; actives raise or lower the signal
Sequence of CCAAT/enhancer-binding protein beta (Homo sapiens) (P17676 whole entry, looked up): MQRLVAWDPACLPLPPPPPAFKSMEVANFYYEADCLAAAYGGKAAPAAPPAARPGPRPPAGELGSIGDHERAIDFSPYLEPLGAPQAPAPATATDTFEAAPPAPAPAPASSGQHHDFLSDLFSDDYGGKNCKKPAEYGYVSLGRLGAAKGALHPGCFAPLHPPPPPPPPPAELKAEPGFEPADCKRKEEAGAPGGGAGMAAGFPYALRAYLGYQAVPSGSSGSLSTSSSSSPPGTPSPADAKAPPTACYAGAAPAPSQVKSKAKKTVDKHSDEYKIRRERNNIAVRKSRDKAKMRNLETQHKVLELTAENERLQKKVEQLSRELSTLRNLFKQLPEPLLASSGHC
Summary of the method: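 Following a 24 h incubation with test chemical, transfected HepG2 cells yielded RNA whose reporter transcripts were quantified by RT-PCR and fluorescent capillary electrophoresis, with DMSO serving as baseline for bidirectional fitting.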

[11] = ATG_CMV_CIS: Attagene CIS-FACTORIAL HepG2 Assay for human CMV (Internal Marker) (AID 2282928); conditions: HepG2 CMV promoter reporter, transcription factor profiling; actives raise or lower the signal;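 note: endpoint acts as a background internal control marker rather than a target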
Summary of the method: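 HepG2 cells transiently transfected with multiple cis-regulated reporter units; 24 h compound exposure. Reporter mRNA quantified by RT-PCR, 6-FAM primer-extension labeling, HpaI digestion and capillary electrophoresis; bidirectional fitting against DMSO baseline.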

[12] = ATG_DR4_LXR_CIS: Attagene CIS-FACTORIAL HepG2 Assay for human Liver X Receptor (LXR), DR4 submotif (AID 2282929); conditions: HepG2 Attagene DR4 cis-reporter, mRNA transcription; actives raise or lower the signal
Summary of the method: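 DR4 cis-reporter in HepG2, 24 h exposure. Detection: RT-PCR, 6-FAM labelling, CE fragment analysis. Endpoint fitted bidirectionally, DMSO = baseline.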

[13] = biological target: Aryl hydrocarbon receptor (Homo sapiens) (UniProt P35869); experiment: ATG_Ahr_CIS: Attagene CIS-FACTORIAL HepG2 Assay for human Aryl Hydrocarbon Receptor (Ahr) (AID 2282930); conditions: HepG2 AhR cis-factorial reporter transcription; actives raise or lower the signal
Sequence of Aryl hydrocarbon receptor (Homo sapiens) (P35869 whole entry, looked up): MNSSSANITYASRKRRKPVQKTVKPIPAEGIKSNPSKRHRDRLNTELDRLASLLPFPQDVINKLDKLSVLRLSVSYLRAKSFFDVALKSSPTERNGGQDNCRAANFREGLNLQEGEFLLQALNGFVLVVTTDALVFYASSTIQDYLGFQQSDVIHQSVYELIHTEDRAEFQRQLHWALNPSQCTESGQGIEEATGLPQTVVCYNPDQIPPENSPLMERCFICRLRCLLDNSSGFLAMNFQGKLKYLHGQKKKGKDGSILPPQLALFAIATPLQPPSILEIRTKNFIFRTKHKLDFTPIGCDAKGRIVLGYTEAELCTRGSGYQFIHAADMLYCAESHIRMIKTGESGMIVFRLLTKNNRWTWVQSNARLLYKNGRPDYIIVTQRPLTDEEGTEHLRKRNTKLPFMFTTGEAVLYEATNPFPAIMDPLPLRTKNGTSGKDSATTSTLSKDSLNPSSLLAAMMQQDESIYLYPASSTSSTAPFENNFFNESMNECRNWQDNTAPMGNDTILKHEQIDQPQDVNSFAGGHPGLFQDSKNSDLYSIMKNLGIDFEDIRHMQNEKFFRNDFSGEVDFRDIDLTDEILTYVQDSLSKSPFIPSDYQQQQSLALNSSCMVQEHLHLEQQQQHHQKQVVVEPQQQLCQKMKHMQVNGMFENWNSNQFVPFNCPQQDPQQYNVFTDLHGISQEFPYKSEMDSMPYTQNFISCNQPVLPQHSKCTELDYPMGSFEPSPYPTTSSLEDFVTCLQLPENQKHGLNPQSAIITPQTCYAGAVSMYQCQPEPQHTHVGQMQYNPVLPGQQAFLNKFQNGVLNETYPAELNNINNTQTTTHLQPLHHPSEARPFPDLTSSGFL
Summary of the method: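 Values derive from bidirectional fitting against DMSO negative control. Underlying signal: cis-element reporter mRNA in transiently transfected HepG2, harvested 24 h post-dose and measured by RT-PCR plus capillary electrophoresis.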

[14] = ATG_AP_1_CIS: Attagene CIS-FACTORIAL HepG2 Assay for human Activator Protein 1 (AP-1) (AID 2282931); conditions: HepG2 Attagene cis-factorial AP-1 reporter mRNA; actives raise or lower the signal
Summary of the method: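 Cis-regulated reporter units transiently expressed in HepG2 report endogenous transcription-factor activity. Signal: reporter mRNA at 24 h, via RT-PCR and fluorescent capillary electrophoresis. Endpoint derived by bidirectional fitting, DMSO as negative control.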

[15] = ATG_AP_2_CIS: Attagene CIS-FACTORIAL HepG2 Assay for human Activator Protein 2 (AP-2) (AID 2282932); conditions: HepG2 AP-2 cis-reporter, Attagene transcription factor profiling; actives raise or lower the signal
Summary of the method: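 HepG2 cells were transiently transfected with multiple cis-promoter reporter transcription units and dosed for 24 h. Reporter mRNA was measured by RT-PCR with capillary electrophoresis fluorescence; bidirectional fits relative to DMSO baseline.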

[16] = ATG_BRE_CIS: Attagene CIS-FACTORIAL HepG2 Assay for human Bone Morphogenetic Protein (BMP) Response Element (BRE) (AID 2282933); conditions: HepG2 BMP response element reporter, Attagene transcription factor profiling; actives raise or lower the signal
Summary of the method: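 Multiplexed cis-reporter assay, HepG2, 24 h exposure. mRNA from reporter units quantified via RT-PCR/CE; DMSO baseline; bidirectional curve fit.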

[17] = biological target: Retinoic acid receptor alpha (Homo sapiens) (UniProt P10276); experiment: ATG_DR5_RAR_CIS: Attagene CIS-FACTORIAL HepG2 Assay for human Retinoic Acid Receptor Alpha (RARE), DR5 submotif (AID 2282934); conditions: HepG2 Attagene cis-factorial RARE DR5 reporter, mRNA; actives raise or lower the signal;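 for AC50: reporter responds to endogenous RAR alpha beta and gamma in HepG2 not RARA alone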
Sequence of Retinoic acid receptor alpha (Homo sapiens) (P10276 whole entry, looked up): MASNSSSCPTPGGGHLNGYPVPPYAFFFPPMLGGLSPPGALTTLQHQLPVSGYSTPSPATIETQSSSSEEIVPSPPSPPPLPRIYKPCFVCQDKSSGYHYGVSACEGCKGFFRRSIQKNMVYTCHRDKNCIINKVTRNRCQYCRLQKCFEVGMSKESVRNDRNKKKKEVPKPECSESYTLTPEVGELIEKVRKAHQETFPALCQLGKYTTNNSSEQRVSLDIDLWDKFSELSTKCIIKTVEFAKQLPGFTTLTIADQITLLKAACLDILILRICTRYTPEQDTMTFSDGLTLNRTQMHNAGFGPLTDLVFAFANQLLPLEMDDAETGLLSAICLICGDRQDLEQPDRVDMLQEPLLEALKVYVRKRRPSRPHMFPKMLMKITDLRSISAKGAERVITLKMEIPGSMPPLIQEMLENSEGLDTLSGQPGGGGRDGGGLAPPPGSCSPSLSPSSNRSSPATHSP
Summary of the method: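 Endpoint fitted in both directions relative to DMSO as negative control. It reflects DR5 cis-element reporter mRNA induction in transiently transfected HepG2 cells, measured 24 h after dosing through RT-PCR and fluorescent capillary electrophoresis.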

[18] = biological target: Transcription factor E2F1 (Homo sapiens) (UniProt Q01094); experiment: ATG_E2F_CIS: Attagene CIS-FACTORIAL HepG2 Assay for human E2F Transcription Factor 1 (AID 2282935); conditions: HepG2 Attagene cis-reporter, E2F reporter RNA transcripts; actives raise or lower the signal
Sequence of Transcription factor E2F1 (Homo sapiens) (Q01094 whole entry, looked up): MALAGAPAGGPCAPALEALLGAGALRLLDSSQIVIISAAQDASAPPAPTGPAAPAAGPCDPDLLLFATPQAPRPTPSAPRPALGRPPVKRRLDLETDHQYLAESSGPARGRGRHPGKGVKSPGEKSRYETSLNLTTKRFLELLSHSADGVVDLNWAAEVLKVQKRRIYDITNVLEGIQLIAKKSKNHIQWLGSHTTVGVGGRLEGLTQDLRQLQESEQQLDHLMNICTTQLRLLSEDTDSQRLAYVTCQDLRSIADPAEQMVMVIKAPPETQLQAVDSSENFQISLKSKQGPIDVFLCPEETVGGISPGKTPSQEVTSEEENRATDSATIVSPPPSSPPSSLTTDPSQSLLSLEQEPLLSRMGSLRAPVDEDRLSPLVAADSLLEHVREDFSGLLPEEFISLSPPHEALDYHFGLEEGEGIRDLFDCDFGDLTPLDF
Summary of the method: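 HepG2 cells transiently transfected with multiplexed cis-element reporter units, dosed for 24 h. Reporter mRNA measured by RT-PCR, 6-FAM primer-extension labeling, HpaI digestion and capillary electrophoresis; bidirectional fit versus DMSO baseline.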

[19] = APR_HepG2_p53Act_72hr: Apredica 72-hour HepG2 Assay for p53 Activation (AID 2282923); conditions: high-content imaging, actives raise or lower the signal;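 note: average cellular p53 protein immunofluorescence intensity in HepG2 cells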
Summary of the method: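 HepG2 monolayers receive test compounds in duplicate at ten concentrations (0.39 through 200 uM) for 72 hr. They are then formaldehyde-fixed, antibody-labelled for p53, Hoechst-stained and imaged, with activity fitted bidirectionally versus DMSO.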

Measured: AC50

Cc1ccc(C(C)C)cc1
not listed: [19]
inactive: all other assays above

C[C@]12CC[C@@H]3c4ccc(O)cc4CC[C@H]3[C@@H]1CC[C@H]2O
active: [4] 62.4 µM | [11] 27.5 µM [middle of 4 runs] | [13] 49 µM | [17] 5.92 µM
inactive: [2] | [3] | [5] | [6] | [19] | [7] | [8] | [9] | [10] | [12] | [13] | [14] | [15] | [16] | [17] | [18]

Oc1ccccc1
not listed: [12]
inactive: all other assays above

CC1=CC(=O)/C(=C(/C)O)C(=O)O1
not listed: [1] | [12] | [13] | [19]
inactive: all other assays above

Cc1cn([C@H]2C[C@H](N=[N+]=[N-])[C@@H](CO)O2)c(=O)[nH]c1=O
active: [11] 27.4 µM
not listed: [12] | [19]
inactive: all other assays above

O=C1CCC(C2CCCCC2)CC1
active: [11] 100 µM and 39.3 µM | [14] 133 µM [middle of 4 runs] | [15] 163 µM | [16] 147 µM and 156 µM
inactive: [2] | [3] | [4] | [5] | [6] | [19] | [7] | [8] | [9] | [10] | [11] | [13] | [15] | [16] | [17] | [18]

OC12N=C(c3ccccc3)SC1Cc1cc(Cl)ccc12 (stereo not drawn)
active: [1] 0.548 µM | [2] 46.8 µM | [13] 2.32 µM | [14] 3.8 µM
inactive: all other assays above

O=C(Nc1ccc(Cl)cc1)Nc1ccc(Cl)c(Cl)c1
active: [1] 56.3 µM | [2] 5.5 µM | [3] 6.77 µM | [4] 4.63 µM | [5] 7.87 µM | [9] 4.04 µM | [14] 10.5 µM | [16] 5.32 µM
not listed: [12] | [19]
inactive: all other assays above

COc1cccc([C@H](O)C2CCN(CCc3ccc(F)cc3)CC2)c1OC
active: [2] 102 µM | [3] 103 µM
not listed: [12] | [19]
inactive: all other assays above

CN(C[C@@H](CC[N+]12CCC(C3CCCCC3)(CC1)CC2)c1ccc(Cl)c(Cl)c1)C(=O)c1cc(C(F)(F)F)cc(C(F)(F)F)c1
active: [2] 36.3 µM | [3] 28.4 µM | [4] 35.1 µM
not listed: [1] | [19]
inactive: all other assays above

Cc1c2ccccc2c(C)c2c1ccc1ccccc12
active: [2] 35.8 µM | [3] 74 µM | [4] 19.8 µM | [5] 6.17 µM | [19] 355 nM | [8] 54.7 µM | [11] 33.1 µM | [12] 10.4 µM | [13] 3.38 µM | [14] 25.5 µM | [16] 14.6 µM | [17] 53.3 µM
inactive: [1] | [6] | [7] | [9] | [10] | [15] | [18]

CCCC(=O)OCCC(C)C
not listed: [1] | [12]
inactive: all other assays above

O=C(O)Cc1cc(I)c(Oc2ccc(O)c(I)c2)c(I)c1
active: [14] 160 µM and 100 µM and 74.8 µM | [15] 50.9 µM | [16] 89 µM
inactive: [2] | [3] | [4] | [5] | [6] | [7] | [8] | [9] | [10] | [11] | [13] | [14] | [15] | [16] | [17] | [18]
